The results in this text go back to PubChem BioAssay (NCI).

SMILES strings stand for the structures. Compounds without any hit were thinned out: in the full panel of roughly 83,000, 20% have a hit.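 96-well plates, one dose, 48 hours. Percent growth reported; active if below 10.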 Calls of active or inactive are those of the source.

The test deals with HL-60(TB) leukemia. The test can be described thus: NCI-60 one-dose screen, 48 h (100 = growth as untreated, 0 = no growth, -100 = all killed). As to conditions: 10 µM unless noted.
For `CCN1C(=O)/C(=C/C=C/N(C)c2ccccc2)SC1=S`, the growth is 78.2% (inactive).
For the compound `CC(=O)c1c(C)nc(SCC(=O)Nc2cccc(O)c2)n1-c1ccc(Cl)cc1`, the growth is 88.3% (inactive).
On to `COc1ccc2c(c1)OC1=C(C(=O)OC1)C2c1cc(OC)c(OC)c(OC)c1` (stereo not given), for which the growth is 5.99% (active).
For `CN(C)S(=O)(=O)c1ccc(S(=O)(=O)Nc2cccc(Cl)c2N2CCCCC2)cc1` the value was 76.7% (inactive).
On to `NCCOCCOc1ccccc1`, for which the growth is 108% (inactive).
With `COc1ccc(/C(=C/c2ccc3ccccc3c2)c2nn[nH]n2)cc1OC` the figure was -1.21% (active).
With `Cc1ccc(N(C(=O)CCc2c[nH]c3ccccc23)[C@H](C(=O)Nc2ccc(Cl)cc2)c2cccc([N+](=O)[O-])c2)cc1` the figure was 70.7% (inactive).
For `CCN1C(=O)/C(=c2\sc3n(c2=O)NC2C(N=3)N(CC)C(=O)N2CC)c2ccccc21` (stereo not given) the value was -4.75% (active); for `O=C1OC(c2ccc(-c3ccccc3)cc2)=C/C1=C/c1c2ccccc2cc2ccccc12`, 51% (inactive); for `COc1cc2c(O)n(CCCN3CCOCC3)c3c4cnc5cccc(c(=O)c3c2cc1OC)c54`, 42.8% (inactive).
With `O=C(Nc1cccc(Br)c1)Oc1cccc2cccnc12`, the growth was 4% [100 µM] (active).
For `Cc1cnc(-c2ccc(-c3ccc(NC(=O)Nc4c(F)cc(F)cc4F)cc3F)c3c2C(=O)NC3)[nH]1` the value was 58.1% (inactive); for `O=C(Nc1cccc2[nH]c(C(F)(F)F)nc12)c1ccc(F)cc1`, 49.6% (inactive); for `CC(/C=C/C=C(\C)[C@H](O)[C@H](C)C(=O)O[C@H]1C[C@H](C)C=C2C=C[C@@]3(C)O[C@@H](O)CC(=O)[C@]3(C)[C@H]21)=C\C=C\C(=O)O`, 34% (inactive).
For `O=S1(=O)CCC(N(/N=C/c2ccco2)c2ccccc2)C1` (stereo not given) the value was 100% (inactive); for `COc1cc([C@@H]2NC(=O)NC(C)=C2C(=O)Nc2nc(-c3ccc(Cl)cc3)cs2)ccc1O`, 100% (inactive).
`O=C(/C=C/c1ccccc1)c1ccc(-n2cc(CN3CCN(c4cc5c(cc4F)c(=O)c(C(=O)O)cn5C4CC4)CC3)nn2)cc1`: the growth is 99.1% (inactive).
For `CS(=O)(=O)c1ccc(-c2cnc3ccc(-c4cccc(S(C)(=O)=O)c4)nn23)cc1` the value was 16.6% (inactive).
With `CSc1nc(-c2cccs2)c2c(N)[nH]nc2n1` the figure was 85.3% (inactive); with `CN1CCN(Cc2ccc(NC(=O)c3cncc(C#Cc4cnccc4C#N)c3)cc2C(F)(F)F)CC1`, 24.7% (inactive); with `CCCCCCCCCCC(C)Br` (stereo not given), 93.1% (inactive).
With `O=C(Cc1nc2ccc([N+](=O)[O-])cc2nc1CC(=O)c1cccnc1)c1cccnc1` the figure was 67.5% (inactive); with `NCCCCCNc1noc(Cc2c[nH]c3cc(Br)ccc23)n1`, -48.8% (active).
On to `N=C1C(c2nc3ccccc3s2)=C(O)CN1c1cc(Cl)cc(Cl)c1`, for which the growth is 35.5% (inactive).
With `CCOC(=O)C1=C(COCCN)NC(C)=C(C(=O)OC)C1c1ccccc1Cl` (stereo not given) the figure was 95.5% (inactive); with `O=C(/C(=C(\C(=O)c1ccccc1)c1ccccc1)c1ccccc1)c1ccccc1`, -1.48% (active); with `Cc1nn(-c2nc3ccccc3[nH]2)c2c1C(c1ccc(O)cc1)CC(=O)N2` (stereo not given), 82.1% (inactive).
With `CC/C=C\C[C@H](O)C/C=C1/C(=O)C=C[C@@H]1C/C=C\CCCC(N)=O` the figure was -30.9% (active); with `Cc1cc2nc(-c3c(N)ncc(C#N)c3-c3ccc(Cl)cc3)[nH]c2cc1C`, 89.5% (inactive).
With `CCOc1cccc(NC2=C(Br)C(=O)C(C)=C(C)C2=O)c1` the figure was -12.5% (active); with `Cc1cc2ccccc2c(O)c1C#N`, 89.6% (inactive); with `Clc1ccc2c(c1)-c1ccccc1C1=NCCN12`, 38.1% (inactive).
`CCN(CC)c1ccc2nc3c4ccccc4c(=O)cc-3n(-c3ccccc3)c2c1`: the growth was -26.7% (active).
For `CCOC(=O)CN1/C(=N/c2sc3c(c2C(=O)OCC)CCN(C(=O)OCC)C3)SC(=O)/C1=C\C(=O)OC` the value was 79.9% (inactive).
For `O=C1c2ccccc2-c2nnc(-c3ccc(Br)cc3)cc21` the value was 0.71% (active); for `FC(F)(F)Oc1ccc2c(c1)C[C@H]1C[C@@H](c3ccoc3)N2O1`, 104% (inactive).
On to `O=C(CCN1CCCC1)Nc1ccc2c(NCc3ccccc3)c3ccccc3nc2c1`, for which the growth is -40.8% (active).
With `O=C(CSc1nc(-c2ccccc2)cc(=O)[nH]1)Nc1nc(-c2ccccc2)cs1` the figure was 95.7% (inactive); with `CCCCCCCCCCCCCCCCCCOCC(COP(=O)([O-])OCC[N+](C)(C)C)OC` (stereo not given), 46.4% (inactive); with `Cc1ccc(SCN2CCN(c3cccc(Cl)c3)CC2)cc1`, 111% (inactive).
